{
  "source": "PubChem BioAssay AID1985",
  "about": "(Southern Research Specialized Biocontainment Screening …, 2009)",
  "note": "The whole screen tested about 2,300 compounds, of which about 1,000 (43%) were called active. How the calls were made is not given here. The set was probably picked from earlier hits. This is one part of the list. Measured potencies and affinities stand elsewhere.",
  "data": [
    {"assay": "PhoP regulon inhibitor project modified counter assay, GFP fluorescence readout, dose response (AID 1985)", "conditions": "S. Typhi, 4 h; series mostly up to 150 µM; inhibition: at the top concentration", "values": [
      {"smiles": "C#CCOCCOCCOCCNc1nc(N2CCN(C(=O)C(Cc3ccc(O)cc3)n3cc(C(N)CC(C)C)nn3)CC2)nc(N2CCN(C(=O)C(Cc3cc4ccccc4[nH]3)n3cc(C(N)Cc4ccc(O)cc4)nn3)CC2)n1", "note": "(stereo unspecified)", "inhibition": "-16.3% (inactive)"},
      {"smiles": "C#CCOCCOCCOCCNc1nc(N2CCN(C(=O)[C@H](Cc3ccc(O)cc3)n3cc([C@@H](N)C(C)CC)nn3)CC2)nc(N2CCN(C(=O)[C@H](Cc3cc4ccccc4[nH]3)n3cc([C@@H](N)Cc4ccc(O)cc4)nn3)CC2)n1", "note": "(stereo partly specified)", "inhibition": "-18.6% (inactive)"},
      {"smiles": "C#CCOCCOCCOCCNc1nc(N2CCN(C(=O)[C@H]([C@@H](C)CC)n3cc([C@@H](N)CO)nn3)CC2)nc(N2CCN(C(=O)[C@H](Cc3cc4ccccc4[nH]3)n3cc([C@@H](N)Cc4ccc(O)cc4)nn3)CC2)n1", "inhibition": "14.7% (inactive)"},
      {"smiles": "O=C(O)c1[nH]c2ccc(Br)cc2c1CCN1C(=O)c2cccc([N+](=O)[O-])c2C1=O", "inhibition": "28.4% (inactive)"},
      {"smiles": "Cc1ccc(CCNC(=O)c2cc(S(=O)(=O)N3CCCCC3)c[nH]2)cc1", "inhibition": "-3.72% (inactive)"},
      {"smiles": "Cn1cnnc1SCC(=O)Nc1ccc2nc(SCc3ccccc3)sc2c1", "inhibition": "18.3% (inactive)"},
      {"smiles": "CN1CCN(c2ccc(NC(=O)CSc3ccccc3)cc2F)CC1", "inhibition": "-5.04% (inactive)"},
      {"smiles": "CCOC(=O)c1ccc(NC(=O)CSc2nc(N3CCOCC3)nc(N3CCOCC3)n2)cc1", "inhibition": "-12.2% (inactive)"},
      {"smiles": "CCOc1ccccc1NC(=O)CSc1nc(N)c(C#N)cc1C#N", "inhibition": "-8.74% (inactive)"},
      {"smiles": "O=C(Nc1ccc2c(c1)OCCO2)C1CCCN1C(=O)Nc1ccc(F)cc1", "note": "(stereo unspecified)", "inhibition": "-20.6% (inactive)"},
      {"smiles": "C/C=C/c1ccc(OCc2cc(=O)n3cc(C)ccc3n2)c(OC)c1", "inhibition": "4.23% (inactive)"},
      {"smiles": "CCN(CCCNC(=O)c1cn(CC)c2ccc(S(=O)(=O)N(C)C)cc2c1=O)c1cccc(C)c1", "inhibition": "-6.32% (inactive)"},
      {"smiles": "Cc1ccc(CCN2C(=O)CCC2(C)C(=O)NC2CCCC2)cc1", "note": "(stereo unspecified)", "inhibition": "-30.8% (inactive)"},
      {"smiles": "O=C(NCc1ccccc1)N[C@@H](Cc1c[nH]c2ccccc12)C(=O)O", "inhibition": "-11.1% (inactive)"},
      {"smiles": "Cc1c(NC(=O)OCc2ccccc2)c(=O)n(-c2ccccc2)n1C", "inhibition": "11.8% (inactive)"},
      {"smiles": "Cc1c(-n2cc(C(=O)c3ccccc3O)cc(C#N)c2=O)c(=O)n(-c2ccccc2)n1C", "inhibition": "-2.88% (inactive)"},
      {"smiles": "Cc1ccc(NC(=O)c2sccc2C)cc1[N+](=O)[O-]", "inhibition": "18.1% (inactive)"},
      {"smiles": "COc1ccc(NC(=O)CC2Sc3ncnn3C2=O)cc1", "note": "(stereo unspecified)", "inhibition": "34.3% (inactive)"},
      {"smiles": "N=c1sc2c(n1Cc1ccccc1)CCCC2", "inhibition": "32% (inactive)"},
      {"smiles": "Cc1cc(NC(=O)/C=C/C(=O)N(c2ccccc2C)C(C(=O)NC2CCCC2)c2ccc(F)cc2)no1", "note": "(stereo unspecified)", "inhibition": "-12.8% (inactive)"},
      {"smiles": "C[C@@H](NC(=O)[C@@H]1Cc2ccccc2CN1)C(=O)NCC1CCCO1", "note": "(stereo partly specified)", "inhibition": "-20.9% (inactive)"},
      {"smiles": "CCOc1ccc(NC(=S)Nc2cc(C)[nH]n2)cc1", "inhibition": "-18.7% (inactive)"},
      {"smiles": "COc1ccccc1Nc1cc(C(=O)NCc2cccnc2)c2ccccc2n1", "inhibition": "-14.3% (inactive)"},
      {"smiles": "COc1ccc(Nc2c3c(nc4ccc(C)cc24)CCC3)cc1", "inhibition": "-11.8% (inactive)"},
      {"smiles": "CC1CCN(C(=O)COc2ccc(Nc3ccccc3)cc2)CC1", "inhibition": "-4.41% (inactive)"},
      {"smiles": "CC(C)(C)Nc1c2ccccc2nc2ccccc12", "inhibition": "-15% (inactive)"},
      {"smiles": "COc1c(C(=O)N2CCCC2)ccc2ccccc12", "inhibition": "-21.1% (inactive)"},
      {"smiles": "CCOC(=O)c1ccc(NC(=O)C2CCC(CNc3c(N4CCOCC4)c(=O)c3=O)CC2)cc1", "note": "(stereo unspecified)", "inhibition": "12.1% (inactive)"},
      {"smiles": "CCCCNC(=O)CCC(=O)Nc1ccc2nc(N3CCC(C)CC3)cc(C)c2c1", "inhibition": "32.3% (inactive)"},
      {"smiles": "COc1ccc(N=CC2=C(Nc3ccc(OC)cc3)c3c(C)nn(-c4ccccn4)c3CC2)cc1", "inhibition": "3.36% (inactive)"},
      {"smiles": "CCO[C@H]1OC(C(=O)O)=C[C@@H](c2ccccc2)[C@@H]1CCCO", "inhibition": "-17.4% (inactive)"},
      {"smiles": "Clc1ccc2c(c1)C(N1CCNCC1)Cc1ccccc1S2", "note": "(stereo unspecified)", "inhibition": "31% (inactive)"},
      {"smiles": "O=C(NCc1ccco1)C1CCN(C(=O)c2cc3sccc3n2Cc2ccc(Cl)cc2)CC1", "inhibition": "-20.7% (inactive)"},
      {"smiles": "Cc1ccc2nc(/C(C#N)=C\\c3ccc(N4CCCCC4)c([N+](=O)[O-])c3)[nH]c2c1", "inhibition": "37.4% [at 75 µM] (inactive)"},
      {"smiles": "C#CCOCCOCCOCCNc1nc(N2CCN(C(=O)CCCCCCCCCCNC(=O)[C@H](CCCCN)n3cc(CCO)nn3)CC2)nc(N2CCN(C(=O)CCCCCCCCCCNC(=O)[C@H](CCCCN)n3cc(CCO)nn3)CC2)n1", "inhibition": "-15.8% (inactive)"},
      {"smiles": "CCOC(=O)c1cc(-c2ccncc2)nc2c1c(C)nn2-c1ccccn1", "inhibition": "16.8% (inactive)"},
      {"smiles": "CN(C)/C=N/c1ncc(C(=O)c2ccc(Cl)cc2)s1", "inhibition": "-14.3% (inactive)"},
      {"smiles": "Cc1cc(-c2nc3ccccc3o2)c2ccccc2n1", "inhibition": "9.15% (inactive)"},
      {"smiles": "Nc1ccc(N=Nc2ccccc2)c(N)n1", "inhibition": "6.79% (inactive)"},
      {"smiles": "Cc1ccc(C)c(Nc2cc(C)nc3ccccc23)c1", "inhibition": "19.5% (inactive)"},
      {"smiles": "Nc1nn2cc(-c3ccccc3)nc2c2ccccc12", "inhibition": "-4.55% (inactive)"},
      {"smiles": "Nc1nc2ccccc2cc1-c1cccs1", "inhibition": "14.8% (inactive)"},
      {"smiles": "CCCN(C(=O)CSc1nc2ccccc2n1CC)C1CCS(=O)(=O)C1", "note": "(stereo unspecified)", "inhibition": "7.08% (inactive)"},
      {"smiles": "CCOc1ccc(-c2ccc(SCC(=O)N3CCOCC3)nn2)cc1", "inhibition": "-13.1% (inactive)"},
      {"smiles": "CCCCc1cc(=O)oc2cc(C)cc(OCC(=O)NCC3CCC(C(=O)O)CC3)c12", "note": "(stereo unspecified)", "inhibition": "-5.3% (inactive)"},
      {"smiles": "Clc1ccc2c(c1)c1cc(Cl)ccc1n2CN1CCOCC1", "inhibition": "23.1% (inactive)"},
      {"smiles": "CC(C)C(NC(=O)c1ccc(Cl)cc1)C(=O)NCC1CCCO1", "note": "(stereo unspecified)", "inhibition": "-10.1% (inactive)"},
      {"smiles": "Cc1ccc(N(CC(=O)Nc2c(C)n(C)n(-c3ccccc3)c2=O)S(C)(=O)=O)cc1C", "inhibition": "-10.6% (inactive)"},
      {"smiles": "OCC[C@H]1C[C@H](O)[C@@H](O)[C@@]2(Cc3ccccc3CO2)O1", "inhibition": "18.1% (inactive)"},
      {"smiles": "O=C(NC1(C(F)(F)F)C(=O)Nc2c1c(=O)[nH]c(=O)n2-c1ccccc1)c1ccncc1", "note": "(stereo unspecified)", "inhibition": "12.6% (inactive)"},
      {"smiles": "Cc1ccn2cc(-c3ccc4c(c3)NC(=O)CO4)nc2c1", "inhibition": "-12.7% (inactive)"},
      {"smiles": "Cc1csc2ncc(C(=O)Nc3ccon3)c(=O)n12", "inhibition": "-6.76% (inactive)"},
      {"smiles": "Cc1cccc(NCN2C(=O)c3ccccc3C2=O)c1", "inhibition": "-4.13% (inactive)"},
      {"smiles": "Cc1cccc(NC(=O)C2CCCN2S(=O)(=O)c2ccc3c(c2)n(C)c(=O)c(=O)n3C)c1", "note": "(stereo unspecified)", "inhibition": "9.71% (inactive)"},
      {"smiles": "CC(=O)Nc1ccc(S(=O)(=O)Nc2nc3ccccc3nc2Nc2cccc(S(N)(=O)=O)c2)cc1", "inhibition": "10.4% (inactive)"},
      {"smiles": "Cc1cc(C)c(S(=O)(=O)Nc2cccnc2)c(C)c1", "inhibition": "-5.79% (inactive)"},
      {"smiles": "Cc1ccc(NNS(=O)(=O)c2ccc(C)cc2)cc1", "inhibition": "-6.56% (inactive)"},
      {"smiles": "CCOc1ccccc1NC(=O)NS(=O)(=O)c1ccc(C)cc1", "inhibition": "8.52% (inactive)"},
      {"smiles": "CC(C)NC(=O)Nc1ccc(Br)cc1Cl", "inhibition": "-8.92% (inactive)"},
      {"smiles": "CC1CC(C)CN(C(=O)c2ccc(NC(=O)c3ccc(=O)[nH]c3)cc2)C1", "note": "(stereo unspecified)", "inhibition": "6.58% (inactive)"},
      {"smiles": "COCCNC(=O)CN(C(=O)CCC(=O)Nc1ccccn1)c1ccc(F)c(Cl)c1", "inhibition": "10.1% (inactive)"}
    ]}
  ]
}
